From ChEMBL document CHEMBL2218924, “A broad activity screen in support of a chemogenomic map for kinase signalling research and drug discovery” (Biochem J, 2013)

Molecular target: T1, Tyrosine-protein kinase TXK (Homo sapiens) (UniProt P42681)
T1 sequence (whole entry): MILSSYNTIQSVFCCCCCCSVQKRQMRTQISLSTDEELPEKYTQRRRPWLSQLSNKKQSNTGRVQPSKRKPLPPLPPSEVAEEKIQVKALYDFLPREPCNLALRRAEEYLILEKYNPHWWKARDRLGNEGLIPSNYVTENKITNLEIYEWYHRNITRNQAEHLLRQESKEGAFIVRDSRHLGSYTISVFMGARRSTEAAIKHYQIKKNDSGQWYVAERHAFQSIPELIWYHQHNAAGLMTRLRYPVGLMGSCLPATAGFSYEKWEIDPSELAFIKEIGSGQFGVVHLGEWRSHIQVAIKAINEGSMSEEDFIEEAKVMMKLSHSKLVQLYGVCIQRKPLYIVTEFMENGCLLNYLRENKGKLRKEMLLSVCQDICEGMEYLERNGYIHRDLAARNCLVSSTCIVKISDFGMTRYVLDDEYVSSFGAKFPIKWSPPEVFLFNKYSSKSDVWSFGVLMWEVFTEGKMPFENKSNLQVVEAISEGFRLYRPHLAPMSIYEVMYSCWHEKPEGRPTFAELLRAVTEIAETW
Settings: at 1 µM

Row | Structure (SMILES) | residual activity
1 | O=Nc1c(-c2c(O)[nH]c3ccccc23)[nH]c2ccccc12 | 45%
2 | COc1cc2ncc(-c3ccccc3)nc2cc1OC | 96%
3 | Cc1cc(Nc2nc(-c3ccccc3)nc3ccccc23)n[nH]1 | 30%
4 | Cc1cncc2cccc(S(=O)(=O)N3CCCN(C(=O)CN)C[C@H]3C)c12 | 100%
5 | COc1cc2ncnc(N3CCN(C(=O)Nc4ccc(Oc5ccccc5)cc4)CC3)c2cc1OC | 108%
6 | N#Cc1cnc2cnc(NCc3cccnc3)cc2c1Nc1ccc(F)c(Cl)c1 | 86%
7 | O=C1Nc2ccccc2/C1=C1/Nc2ccccc2/C1=N\OCCC(O)CO (configuration not stated) | 31%
8 | Oc1c2ccccc2c2c3c(cccc13)N=N2 | 58%
9 | COc1cccc(-c2cc(=O)c3ccccc3o2)c1N | 77%
10 | CNc1cc2c(Nc3cccc(Br)c3)ncnc2cn1 | 98%
11 | O=[N+]([O-])c1ccc(-c2nc(-c3ccc(F)cc3)c(-c3ccncc3)[nH]2)cc1 | 61%
12 | O=C(O)c1ccc2c3c1cccc3c(=O)n1c3ccccc3nc21 | 77%
13 | Cn1nc2c3c(cccc31)C(=O)c1ccccc1-2 | 82%
14 | CCN(CC)C(=O)c1ccc(Nc2nc(OCC3CCCCC3)c3nc[nH]c3n2)cc1 | 49%
15 | CO[C@H]1C[C@@H]2CC[C@@H](C)[C@@](O)(O2)C(=O)C(=O)N2CCCC[C@H]2C(=O)O[C@H]([C@H](C)C[C@@H]2CC[C@@H](O)[C@H](OC)C2)CC(=O)[C@H](C)/C=C(\C)[C@@H](O)[C@@H](OC)C(=O)[C@H](C)C[C@H](C)/C=C/C=C/C=C/1C | 109%
16 | COc1cc2ncnc(Nc3ccc(O)c(Br)c3)c2cc1OC | 81%

Row | Structure (SMILES) | residual activity
17 | COc1cc2ncnc(Nc3ccc(NC(=O)c4ccccc4)cc3)c2cc1OC | 95%
18 | O=C(Nc1cccc(Nc2cc(Nc3cccc(C(F)(F)F)c3)ncn2)c1)C1CC1 | 109%
19 | O=C1NC(=O)/C(=C/c2ccc3c(c2)OC(F)(F)O3)S1 | 109%
20 | O=C1c2ccccc2-[n+]2ccc3c([nH]c4ccccc43)c21 | 75%
21 | Ic1cccc(CSc2nnc(-c3ccncc3)o2)c1 | 75%
22 | CCN(CC)CCCCN1c2ccccc2Oc2ccc(Cl)cc21 | 99%
23 | CO[C@H]1[C@@H](OC)C[C@H](C)[C@@H](OC)C2=CC(=O)C=C(NC(=O)/C(C)=C/C=C/[C@H](OC)[C@@H](OC(N)=O)/C(C)=C/[C@@H]1C)C2=O | 89%
24 | c1ccc(-c2n[nH]c3c2oc2ccccc23)cc1 | 97%
25 | C[C@@H](N)[C@H]1CC[C@H](C(=O)Nc2ccncc2)CC1 | 100%
26 | N#CC(C#N)=C(N)/C(C#N)=C/c1ccc(O)cc1 | 78%
27 | O=C1Nc2ccc(Br)cc2/C1=C\c1cc2c([nH]1)CCCC2 | 107%
28 | CO[C@@H]1[C@H](N(C)C(=O)c2ccccc2)C[C@H]2O[C@]1(C)n1c3ccccc3c3c4c(c5c6ccccc6n2c5c31)C(=O)NC4 | 82%
29 | CC(=O)O/N=C1\C(=C2\C(=O)Nc3cc(Br)ccc32)Nc2ccccc21 | 74%
30 | Nc1cccc(-c2cc3c(Oc4cccc(O)c4)ncnc3[nH]2)c1 | 27%
31 | CC(C)n1cnc2c(NCc3ccccc3)nc(NCCCO)nc21 | 75%
32 | CC(C)n1cnc2/c(=N/c3cccc(Cl)c3)nc(NCCO)[nH]c21 | 68%
